Most compounds without a hit are left out; they make up all but 6.7% or so of the library.
Autofluor counter = counter-screen for toxin protease inhibitors: compound fluorescence. compound autofluorescence counterscreen, microsphere flow cytometry; stronger effect = higher value. fluorescence intensity (no concentration beside the values). 3.1% of 360,000 active. AID 624483; in the data active = fluorescence intensity above about 16000; inconclusive = no clear call, values can overlap the other calls
BoNT A protease = BoNT A light chain protease inhibition | multiplex microsphere protease substrate cleavage, flow cytometry | inhibition, % at 10 µM | 0.17% of 360,000 active | AID 588499
Anthrax LF inh2 = blocks Bacillus anthracis lethal factor protease. P15917. multiplex microsphere protease cleavage assay, LF. inhibition, % at 10 µM. 0.12% of 360,000 active. AID 588501
BoNT-F LC inh = inhibitors of Botulinum neurotoxin F light chain protease. inhibition, % at 10 µM. 0.22% of 360,000 active. AID 588497. Multiplex microsphere protease cleavage assay, flow cytometry; in the data active = inhibition above about 35%, passing the limit was not always enough; inconclusive = no clear call, values can overlap the other calls
Mtb FBA inh = inhibits M. tuberculosis FBA enzyme; purified M. tuberculosis FBA, fluorescence read-out; inhibition, % at 1 µM; 2.3% of 360,000 active; AID 588726; in the data active = inhibition above about 27%
Target sequence (P9WQA3 whole entry, looked up): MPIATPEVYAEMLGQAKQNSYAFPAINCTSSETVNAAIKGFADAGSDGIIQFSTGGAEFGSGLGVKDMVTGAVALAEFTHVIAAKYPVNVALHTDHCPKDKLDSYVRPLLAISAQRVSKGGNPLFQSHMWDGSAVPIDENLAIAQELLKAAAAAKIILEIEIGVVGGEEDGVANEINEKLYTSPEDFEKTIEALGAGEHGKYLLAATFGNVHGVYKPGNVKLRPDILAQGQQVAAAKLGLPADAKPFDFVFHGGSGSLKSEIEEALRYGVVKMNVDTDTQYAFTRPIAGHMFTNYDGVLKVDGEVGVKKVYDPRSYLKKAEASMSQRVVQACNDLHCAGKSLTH
GDH-TPI counter = inhibits GDH-TPI coupling enzymes, artifact for Mtb FBA screen; inhibition, % at 4.8 µM; 1.2% of 360,000 active; GDH-TPI coupled enzyme counterscreen, NADH absorbance; in the data active = inhibition above about 30%
Of the large screens only hits and unclear results are named; the others gave an inactive call. Cut-off read from the data, not from the text of the source, unless noted: active = inhibition above about 30%; inconclusive = no clear call, values can overlap the other calls; inactive = below that.

CC(Oc1ccc(Cl)cc1Cl)c1nc(-c2ccc(NC(=O)c3cccnc3)cc2)no1 (stereo unspecified)	none
CSc1ncccc1C(=O)OCC(=O)c1ccc(Br)s1	none
O=C(C1CCN(S(=O)(=O)c2ccc(F)cc2)CC1)N1CC=C(c2ccccc2)CC1	Autofluor counter 17943
CC1(CCl)N([O-])C2=C(CCCC2)[N+]1=O (stereo unspecified)	none
COc1ccc(CN2CC(C(=O)NCCc3ccccc3)CC2=O)cc1 (stereo unspecified)	Autofluor counter 17837
O=C(OCCN1C(=O)c2ccccc2C1=O)C1CCN(S(=O)(=O)c2cccs2)CC1	Autofluor counter 22995, BoNT A protease inconclusive
COC(=O)c1cc(-c2ccccc2)sc1NC(=O)CN1C(=O)c2ccccc2C1=O	Autofluor counter 23511, BoNT A protease inconclusive
COc1ccc(-c2nc(SCC(=O)Nc3cc(C)on3)n[nH]2)cc1	none
Cc1ccc(S(=O)(=O)NC(=NCC(=O)O)c2ccc(F)cc2)cc1	Autofluor counter 25722
COc1ccc(OC)c(NC(=O)c2c(NC(=O)CCC(=O)O)sc3c2CCCCC3)c1	none
O=[N+]([O-])c1ccc(-c2cn3c(n2)SCC3)cc1	GDH-TPI counter 37 (no result: Autofluor counter, BoNT A protease, Anthrax LF inh2, BoNT-F LC inh)
CCCCOc1ccc(/C(O)=C(\C#N)c2nc3ccccc3[nH]2)cc1	BoNT-F LC inh 42.1
O=C(Nc1nccs1)C1CC(=O)N(c2ccccc2Cl)C1 (stereo unspecified)	Autofluor counter 23519
COC(=O)N1C(=O)[C@](c2ccc(Cl)cc2)(C(C)C)N1C(=O)OC	none
O=C(CCSc1nccn1Cc1ccccc1)N1CCOCC1	Autofluor counter 20488
COc1ccc2cc(S(=O)(=O)N3CCCC(C)C3)ccc2c1 (stereo unspecified)	none
COc1ccc(N(C(=O)c2snc(C(N)=O)c2N)C(C(=O)NCc2ccccc2)c2ccc(O)cc2)cc1 (stereo unspecified)	none
CC(C)Oc1ccc(C(=O)O)c(C(=O)O)c1	Autofluor counter 25281, BoNT A protease inconclusive
O=C1Nc2ccccc2OC1CC(=O)N1CCN(c2cccc(C(F)(F)F)c2)CC1 (stereo unspecified)	Autofluor counter 21735
Cc1sc2ncn(CC(=O)NCC(=O)N(C)Cc3ccccc3)c(=O)c2c1C	Autofluor counter 22315
Nc1c(S(=O)(=O)c2ccccc2)c2nc3ccccc3nc2n1/N=C/c1cccc(O)c1	BoNT-F LC inh inconclusive
COc1ccc(C(=O)COc2ccc3ccc(=O)oc3c2)c(OC)c1	none
O=C(Cc1cccs1)N1CCN(S(=O)(=O)c2ccc(Br)cc2)CC1	none
CN(C)C(=O)C1Cc2ccccc2CN1S(=O)(=O)c1cccs1 (stereo unspecified)	none
CCN(CC(=O)Nc1c(F)cccc1F)C(=O)Cc1ccccc1	none
CCc1nc2ccccc2c(C(=O)NCc2ccccc2)c1C	none
CC(C)C12CN3CCN(CC(C3)C1O)C2 (stereo unspecified)	Autofluor counter 16737
CCOC(=O)c1nn(-c2ccc(C)c(C)c2)c(=O)c2c(N)scc12	none
Cc1nc(Cl)cc(N/N=C/c2ccc(O)cc2)n1	BoNT-F LC inh inconclusive, GDH-TPI counter 35
Cc1ccc(-c2csc3ncnc(Nc4ccc(C(=O)O)cc4)c23)cc1	none
CC(C)Oc1cccc(C(=O)NC(=S)Nc2ccc(Cl)c(C(=O)O)c2)c1	Autofluor counter 23433
CC1(C)Nc2ccccc2C(=O)N1c1ccccc1	Mtb FBA inh 114.8
CCN(CC)S(=O)(=O)c1ccc(OC)c(NC(=O)c2cc(C)on2)c1	none
Cc1ccc(CNC(=O)CCC(=O)Nc2nnc(C(C)C)s2)cc1	none
COc1ccc(NC(=O)Cn2nnc3ccccc32)c([N+](=O)[O-])c1	none
Cc1nn(CCOc2ccccc2)c(=O)n1-c1cccc(F)c1	Autofluor counter 16398
CCN(CC)S(=O)(=O)c1cccc(-c2nnc(SCc3nc4ccccc4s3)o2)c1	none
COc1cc(OC)cc(C(=O)NNC(=O)c2cc(=O)[nH]c3ccccc23)c1	none
Cc1cc(-n2c(=O)c(C#N)cc3c(=O)n4cccc(C)c4nc32)no1	Autofluor counter 21724, Mtb FBA inh active
COC(=O)CCc1c(C)nn(-c2ccccc2)c1C	BoNT-F LC inh inconclusive
O=C(CCC1CC(=O)Nc2ccccc21)NCc1ccccc1 (stereo unspecified)	none
O=C(COc1ccc2c(-c3ccccc3)cc(=O)oc2c1)NCC1CCC(C(=O)O)CC1 (stereo unspecified)	none
O=C(COC(=O)/C=C/c1ccc(Cl)c(Cl)c1)NC1CCS(=O)(=O)C1 (stereo unspecified)	none
NS(=O)(=O)c1ccc(NC(=O)Cc2cccs2)cc1	BoNT-F LC inh inconclusive
Cc1sc2ncn(CC(=O)NCC(=O)N(C)C3CCCCC3)c(=O)c2c1C	Autofluor counter 22154
CN1/C(=C/C=N/n2cnnc2)C(C)(C)c2ccccc21	GDH-TPI counter 45.1
COC(=O)c1cc(Cl)c(NC(=O)/C=C/c2ccc(Cl)cc2)cc1OC	Autofluor counter 20164
Cc1nc2ccc(Br)cn2c1C(=O)N/N=C\c1ccccc1[N+](=O)[O-]	none
O=S(=O)(Nc1ccc(N2CCOCC2)cc1)c1ccc(F)cc1F	none
O=C(CC1SC2=NCCN2C1=O)Nc1ccc(Br)cc1 (stereo unspecified)	Autofluor counter 21829
Cn1c(=O)n(CC(=O)NCc2cccnc2)c2ccccc21	Autofluor counter 24061
O=C(C1Cc2ccccc2CN1S(=O)(=O)c1cccs1)N1CCCCC1 (stereo unspecified)	Autofluor counter 25075
CCOCCc1nnc(NC(=O)Cc2ccc(Br)cc2)s1	Autofluor counter 23584
CC(=O)c1cccc(NC(=O)c2ccc(S(=O)(=O)N3CC(C)OC(C)C3)cc2)c1 (stereo unspecified)	none
COc1cc(SC)ccc1C(=O)N1CCN(c2ccccc2OC)CC1	none
Cc1cc(C)n(CCC(=O)N/N=C/c2ccccc2O)n1	none
Cc1ccc(-c2noc(CN(C(=O)Cc3ccccc3)C(C)C)n2)cc1	Autofluor counter 19931, BoNT A protease inconclusive
Cc1cccc(-[n+]2c(C)cc(C)c3c(=O)[nH]c(=O)[nH]c32)c1	Mtb FBA inh active, GDH-TPI counter 33
CCc1ccc2c(c1)[C@]1(C(=O)N2)[C@@H]2C(=O)N(Cc3ccccc3)C(=O)[C@@H]2[C@@H]2CCCN21	Autofluor counter 21738
O=C1OCCN1C(=O)[C@H]1[C@H](c2ccc(Cl)cc2)C(c2ccccc2)=NN1c1ccccc1	none
CCC(CO)Oc1cc(NCc2cc(C)cc(C)c2)c2ncn(C(C)C)c2c1 (stereo unspecified)	none
O=C(C1CCN(S(=O)(=O)c2ccccc2)CC1)N1CCOCC1	Autofluor counter 16459, BoNT A protease inconclusive
COc1ccc2cc(C(c3nnnn3Cc3ccccc3)N3CCCCCC3)c(=O)[nH]c2c1 (stereo unspecified)	Autofluor counter 18165
